Bioassay records (PubChem)
MCL1-BIM inh – MCL1-BIM-BH3 interaction inhibition (human); Q07820; GST-MCL1 / FITC-Bim-BH3 fluorescence polarization; inhibition, % at 10.9 µM; 320,000 tested, 0.68% active;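 active = inhibition above the mean inhibition of all tested compounds plus 3 SD, set per campaign, cut at about 40% in these data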;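 also: 0% = DMSO wells and 100% = unlabeled Bim-BH3 peptide control; higher means more loss of mP so more displacement of Bim peptide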
GLD-1 RNA inh – GLD-1-TGE RNA interaction inhibition (C. elegans); purified GLD-1 + fluorescein TGE RNA, fluorescence polarization; inhibition, % at 5.96 µM; Q17339; AID 2280; 320,000 tested, 0.44% active;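 active = percent inhibition above a per-plate cutoff, the plate mean of test compounds plus 3 SD, cut at about 30% in these data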;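 also: 0% = DMSO wells with GLD-1 and probe and 100% = wells lacking GLD-1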
Mcl-1 Bim block – inhibitors of Bim-Mcl-1 interaction, human. Q07820. inhibition, % at 10 µM. Bead-based flow cytometry, Bim peptide-Mcl-1 binding. 190,000 tested, 0.1% active; in the data active = inhibition above about 40%;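 also: 0% = no compound tracer wells and 100% = peptide blocker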
Mcl1-Noxa inh – Mcl-1/Noxa interaction inhibition. Q07820. TR-FRET Mcl-1/Noxa peptide binding, 2 h. inhibition, % at 21.7 µM. 220,000 tested, 1.5% active. AID 1022;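 active = compounds that cut the protein-peptide binding signal by more than 50% relative to plate controls in a single-dose test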;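 also: His-tagged Mcl-1 with rhodamine Noxa BH3 peptide and terbium anti-His antibody; 0% = Mcl-1 plus Noxa peptide wells and 100% = peptide-only wells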
Bcl-xL primary – blocks human Bcl-xL binding to Bim BH3 peptide. inhibition, % at 10.9 µM. GST-Bcl-xL / FITC-Bim BH3 peptide fluorescence polarization. AID 2129. 320,000 tested, 0.7% active. Q07817;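 active = inhibition above the mean of all tested compounds plus 3 SD, cutoff set per campaign, cut at about 30% in these data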;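 also: 0% = DMSO wells and 100% = unlabeled Bim-BH3 peptide competitor; inhibitors lower millipolarization by displacing the labeled peptide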
Target sequence (Q07817 whole entry, looked up): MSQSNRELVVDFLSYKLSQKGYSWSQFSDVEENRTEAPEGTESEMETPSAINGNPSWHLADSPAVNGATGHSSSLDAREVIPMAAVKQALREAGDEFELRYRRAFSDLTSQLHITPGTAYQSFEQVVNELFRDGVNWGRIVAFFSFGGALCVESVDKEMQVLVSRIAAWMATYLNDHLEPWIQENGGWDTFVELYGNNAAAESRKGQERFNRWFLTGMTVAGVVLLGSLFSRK
Mcl1-Bid inh – Mcl-1/Bid interaction inhibition; AID 1021; TR-FRET Mcl-1/Bid-Dy647 peptide binding, 1536-well; inhibition, % at 21.7 µM; Q07820; 220,000 tested, 0.97% active;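 active = compounds that cut the binding signal by more than half at the single screening dose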;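 also: His-tagged Mcl-1 with europium anti-His antibody binding Bid BH3 peptide; 0% = Mcl-1 plus peptide wells and 100% = peptide-only wells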
* = called active by the depositor; x = not tested or not shown. Hits are enriched below; roughly 2.3% of the tested compounds scored in any of these assays.

SMILES	MCL1-BIM inh	GLD-1 RNA inh	Mcl-1 Bim block	Mcl1-Noxa inh	Bcl-xL primary	Mcl1-Bid inh
O=C(COc1ccccc1)NC(=S)Nc1ccc2c(c1)Cc1ccccc1-2	16	7	13	52*	6	-34
CCOC(=O)c1c(NC(C)=O)sc2c(O)c(Br)cc(Br)c12	27	5	-3	84*	16	-15
CC1CC(C)CN(CCCNC(=O)C2CCCN(c3ncnc4c3nc3n4CCCCC3)C2)C1 (stereo unspecified)	6	41*	x	x	4	x
COc1ccc(C(=O)C(C)[n+]2ccc(C)c3ccccc32)cc1[N+](=O)[O-] (stereo unspecified)	39	-44	x	x	34*	x
CN(CC(=O)Nc1ccccc1Cl)C1CCS(=O)(=O)C1 (stereo unspecified)	3	3	x	x	36*	x
O=c1/c(=C\c2cccnc2)sc2nc3ccccc3n12	x	x	-4	7	x	14
O=C1CCCC2=C1C(c1ccc(O)c(O)c1)c1c(ccc3ncccc13)N2 (stereo unspecified)	52*	1	7	79*	36*	-44
CCCCOc1ccc(C(=O)NCC(=O)NC2CCN(Cc3ccccc3)CC2)cc1	3	-2	x	x	3	x
O=C(CSc1nnc(Cc2ccccc2)o1)N1CCc2ccccc21	5	4	1	13	1	-15
CC1(C)Cc2c(C#N)c(N3CCN(C(=O)c4ccccc4Cl)CC3)nc(-c3ccco3)c2CS1	43*	13	0	46	33*	-21
CC(C)OC(=O)c1cc2c(ccn2C)n1CC(=O)N(Cc1ccccc1)c1ccc(F)cc1	14	25	0	10	9	-29
Cc1cc(C(=O)N/N=C2\CCCC(=O)C2)c2ccccc2n1	19	74*	-2	12	26	-11
O=C1NC(=O)/C(=C\c2ccc(Br)o2)S1	36	6	x	x	17	x
O=C1OC(Nc2ncccn2)c2ccccc21 (stereo unspecified)	-6	7	-5	11	-7	17
CCCCN1C(=O)C2Cc3c([nH]c4ccccc34)CN2C1=S (stereo unspecified)	-17	45*	0	-2	-10	-19
COC(=O)CCC(=O)OC1(C)C(=O)C=C2C=C(C3CC3)N(C3CC3)C=C2C1=O (stereo unspecified)	29	16	x	20	22	-106
CCN(CC)c1ccc(/C=N/NC(=O)Cc2nnc(NC(=O)Nc3ccccc3)s2)cc1	-7	6	-12	73*	2	-67
CCn1c(SCC(=O)NC2CCCCC2)nc2ccccc2c1=O	-26	-2	x	x	-9	x
CCCCN(C)CCCNC(=O)CN1C(=O)COc2ccc(S(=O)(=O)N3CCOCC3)cc21	6	-7	x	x	4	x
CC(=O)c1ccc(S(=O)(=O)Nc2ccc(-c3cn4c(n3)SCC4)cc2)cc1	-9	-3	2	65*	-1	-30
COc1cc(/C=C/C(=O)OCC(=O)NCc2ccco2)ccc1O	-8	6	x	x	1	x
COC(=O)c1ccc(CNC(=O)c2c3c(nc4ccccc24)CCN(Cc2ccccc2)C3)cc1	-9	12	-4	26	10	94*
O=C(CSc1nnc(NC(=O)C2CC(=O)N(c3ccc(F)cc3)C2)s1)NC1CCCC1 (stereo unspecified)	5	-3	x	x	8	x
O=C(O)CC(C(=O)O)N1C(=O)/C(=C/c2ccc(-c3nc4ccccc4s3)o2)SC1=S (stereo unspecified)	-16	-71	3	5	-15	-19
Cc1ccc2c(c1)c1c3n2CCCNC3CCC1 (stereo unspecified)	-2	-9	-6	2	2	63*
SMILES	MCL1-BIM inh	GLD-1 RNA inh	Mcl-1 Bim block	Mcl1-Noxa inh	Bcl-xL primary	Mcl1-Bid inh
CCN(CC)c1ccc(C=Nc2cccnc2Cl)c(O)c1	51*	28	x	x	44*	x
Cc1ccc(N(CC2CO2)S(=O)(=O)c2ccccc2[N+](=O)[O-])cc1 (stereo unspecified)	-1	6	x	x	5	x
COC(=O)c1ccc(-n2c(C)ccc2-c2ccccc2)cc1	-11	-3	0	0	-4	-28
c1ccc2c(c1)nnn2-c1ncnc2sc3c(c12)CCCC3	1	0	1	13	1	80*
COc1ccccc1C(=O)N1CCC(N2CCN(c3ccccc3)CC2)CC1	3	0	x	-68	2	56*
CN(C)c1ccc(C(CNC(=O)c2ccccc2Br)c2c[nH]c3ccccc23)cc1 (stereo unspecified)	-5	4	-4	78*	-2	-55
COc1ccc2nc(N3C(=O)CNC3=S)sc2c1	-3	-3	x	-62	0	-24
Nc1nc(Nc2cccc(F)c2)nc(N2CCOCC2)c1[N+](=O)[O-]	2	1	x	10	-2	77*
NC(=NC1CCCCC1)NS(=O)(=O)c1ccccc1	3	-4	x	x	5	x
